Results on 57 molecules are retold here after PubChem BioAssay AID624037 (The Scripps Research Institute Molecular Screening Center, 2012).

Hit rate of the full screen: of about 360,000 compounds, about 700 (0.19%) were called active.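 The calls were made as follows: active = activation above the run's mean over test compounds plus 3 SD (cut at about 23% in these data); inactive = the rest.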 Many of the other results were omitted from the sample, so actives are more common in it than they were.

Chain of Muscarinic acetylcholine receptor M5 (Homo sapiens) (P08912 whole entry, looked up): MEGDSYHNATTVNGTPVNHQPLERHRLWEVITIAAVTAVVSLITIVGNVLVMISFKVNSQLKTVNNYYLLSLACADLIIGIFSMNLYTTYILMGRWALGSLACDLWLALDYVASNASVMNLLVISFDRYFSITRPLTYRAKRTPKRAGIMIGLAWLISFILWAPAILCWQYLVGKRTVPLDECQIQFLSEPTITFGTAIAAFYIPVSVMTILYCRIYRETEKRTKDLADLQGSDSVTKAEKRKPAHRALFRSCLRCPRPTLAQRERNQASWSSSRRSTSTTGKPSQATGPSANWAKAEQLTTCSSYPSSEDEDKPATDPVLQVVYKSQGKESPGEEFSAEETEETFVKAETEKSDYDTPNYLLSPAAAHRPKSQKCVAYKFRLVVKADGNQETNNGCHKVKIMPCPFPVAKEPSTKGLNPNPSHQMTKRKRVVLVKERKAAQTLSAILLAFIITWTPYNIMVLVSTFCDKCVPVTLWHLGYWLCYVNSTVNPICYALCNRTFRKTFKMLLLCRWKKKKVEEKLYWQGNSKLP

This assay concerns the target Muscarinic acetylcholine receptor M5 (Homo sapiens) (UniProt P08912). As to the kind of experiment: human M5 muscarinic receptor agonists, primary screen, CHO-K1 cells, Fluo-8 calcium fluorescence (AID 624037).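 Also: signal is peak over basal fluorescence ratio across the kinetic read.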 The conditions noted are these: CHO-K1 hM5 cells, at 3 µM, hits give high values, 0% DMSO wells, 100% maximal acetylcholine response.
`COc1cc(C(=S)NCc2ccccc2)cc(Br)c1O`: the activation is -4.14% (inactive).
With `Cc1cc2c(cc1S(=O)(=O)CCC(=O)NCc1ccccc1)OCC(=O)N2` the figure was 0.35% (inactive).
Turning to `COCCNc1ccc(-c2n[nH]c(=O)c3ccccc23)cc1[N+](=O)[O-]`, the activation is -2.62% (inactive).
For `O=C(CCS(=O)(=O)c1cccc2nonc12)NCCc1ccccc1Cl` the value was -0.36% (inactive); for `COc1ccc(-c2n[nH]c(C)c2-c2ccc(OC)c(OC)c2)c(O)c1`, 29.1% (active); for `COc1ccc(Cl)cc1NC(=O)CCS(=O)(=O)c1cc2c(cc1C)NC(=O)CO2`, 38% (active).
For `O=C(COc1ccc(F)cc1)N(CC1=CCS(=O)(=O)C1)c1ccccc1` the value was -3.65% (inactive); for `C=CCNc1nnc(SCC(=O)N2CCCCC2)c2ccccc12`, -0.35% (inactive).
For `CCOC(=O)C=Cc1ccc(C(=O)OCC)[nH]1` the value was 5.25% (inactive); for `O=C(COc1nc2ccccc2nc1N1CCOCC1)NCC(F)(F)F`, -2.71% (inactive); for `CC(C[N+](C)(C)C)OC(N)=O` (configuration not stated), 96.3% (active).
For the molecule `CC(C)(C)OC(=O)C[C@@H]1C/C=C\C[C@@H](CC(=O)NCCO)C(=O)N[C@H](Cc2c[nH]c3ccccc23)COC1=O`, the activation is -0.08% (inactive).
With `CC(C)C[C@H](NC(=O)NCCc1ccc(Cl)cc1)C(=O)O` the figure was -0.97% (inactive).
In the case of `Cc1ccccc1C(=O)NCCN=C1NS(=O)(=O)c2ccccc21`, the activation was -1.12% (inactive).
With `COc1ccc(-c2onc(C)c2-c2ccc3c(c2)OCCO3)c(O)c1` the figure was 12.5% (inactive).
In the case of `CC1CCN(S(=O)(=O)c2ccc3ncn(CC(=O)N(C)C4CCCCC4)c(=O)c3c2)CC1`, the activation was -0.64% (inactive).
On to `Cc1cc(C)cc(NC(=O)N(C)Cc2ccccc2)c1`, for which the activation is -2.57% (inactive).
For `CSCCC(NC(=O)COc1ccccc1)C(=O)N(C)CC(=O)Nc1ccc(C)cc1` (configuration not stated) the value was 0.98% (inactive); for `COc1ccc(Cl)cc1S(=O)(=O)N1CCC(O)(c2ccc(Cl)cc2)CC1`, -0.77% (inactive); for `CC1CN(c2cc(=O)n(Cc3ccc(F)cc3)c(=O)[nH]2)CC(C)O1` (configuration not stated), 1.48% (inactive).
On to `O=C(Oc1ccc(C(=S)N2CCOCC2)cc1)c1ccc(F)cc1`, for which the activation was 3.46% (inactive).
With `Cc1ccc(O)c(/C=N/NC(=O)COc2ccc3c(C)cc(=O)oc3c2)c1` the figure was -0.84% (inactive).
For the molecule `CN(c1ccccn1)c1ncnc2[nH]ncc12`, the activation is -0.14% (inactive).
With `COc1ccc(-n2c(C)csc2=S)cc1` the figure was -0.99% (inactive); with `O=C1c2ccccc2C(=O)N1CCOc1ccc(F)cc1`, 11.9% (inactive); with `Oc1ccc(CNc2ccccc2O)cc1`, 3.67% (inactive).
For `COc1cc(N2C(=O)CC3(CCCC3)CC2=O)cc(OC)c1OC` the value was 1.4% (inactive); for `Cc1nc(C)c2c(c1C(F)(F)F)-c1ccccc1C2(F)F`, -0.42% (inactive); for `COCC1CCCN(C(=O)c2ccc3oc(C(C)C)nc3c2)C1` (configuration not stated), -5.48% (inactive).
Take `COc1ccc(C(=O)NC(Cc2ccc(OC(=O)c3ccc(OC)cc3)cc2)C(=O)O)cc1` (configuration not stated): the activation is 0.61% (inactive).
Regarding `CN1C(=O)c2cccc3c(N)ccc(c23)C1=O`, the activation was 45.7% (active).
For `Cc1cccc2c1N(CCOc1ccccc1)C(=O)C2=O` the value was 30.5% (active); for `CCN(C(=O)COC(=O)c1cc(NS(=O)(=O)c2ccc(Cl)c([N+](=O)[O-])c2)ccc1O)C1CCCCC1`, 2.95% (inactive); for `CCn1c(-c2ccoc2C)n[nH]c1=S`, -2.69% (inactive).
For `COc1ccccc1/C=C/CN1CCC(CO)(Cc2ccccc2)CC1` the value was 0.17% (inactive); for `CCOC(=O)C1=C(CC)OC(N)=C(C#N)C1c1ccc(F)cc1F` (configuration not stated), -0.33% (inactive); for `CCOc1ccc(NC(=O)N(CC(C)C)CC(C)C)cc1`, -3.79% (inactive).
For `Cc1cc(=O)oc2c3c(cc(OCC(=O)NCCC(=O)N[C@@H](C)C(=O)O)c12)OC(C)(C)CC3` the value was -2.41% (inactive); for `Cc1cc(C(=O)NNC(=S)Nc2ccccc2C)cs1`, -0.42% (inactive); for `O=C(NCCSc1ncc(-c2ccccc2)[nH]1)c1ccco1`, -1.14% (inactive).
On to `COc1cccc(CNc2nc3cc(-c4csc5ccccc45)sc3c(=O)n2C)c1`, for which the activation is -0.3% (inactive).
In the case of `CN(C(=O)CN(CCO)CC(=O)N(C)C(C)(C)Cc1ccccc1)C(C)(C)Cc1ccccc1`, the activation is 39.7% (active).
With `COc1ccccc1C(=O)Oc1ccc(N2C(=O)CCC2=O)cc1` the figure was -1.29% (inactive); with `CCOC(=O)c1sc(NC(=O)CSc2nc(C)cc(C(F)(F)F)n2)c(C#N)c1C`, -3.97% (inactive); with `CC12CN3CC(C)(CN(C1)C3c1ccc(Cl)cc1Cl)C2=O` (configuration not stated), 0.42% (inactive).
As to `Cc1ccc(CNC(=O)C(=O)c2cn(CC(=O)N3CCOCC3)c3ccccc23)cc1`, the activation is -1.51% (inactive).
On to `COc1cc(OC)c(-n2cc(-c3ccc(Cl)cc3)[nH]c2=O)cc1Cl`, for which the activation is 42.8% (active).
With `CCC(=C/c1sc2ccc3ccccc3c2[n+]1C)/C=C1\Sc2ccc3ccccc3c2N1C` the figure was 1.63% (inactive); with `CCC(C(=O)Nc1ccc(C(C)C)cc1)c1ccccc1` (configuration not stated), 35.8% (active).
Turning to `CCCCCCCCNS(=O)(=O)CCNC1CCCCC1`, the activation was 2.22% (inactive).
For `c1ccc(C(=NNc2nc3ccccc3s2)c2ccccn2)cc1` the value was 58.8% (active).
Turning to `COc1cccc(-c2cnc3c(NC(C)=O)cc(-c4cc(F)ccc4OC)cn23)c1`, the activation is -1.59% (inactive).
As for `CCN(CC)CCCC(C)n1c2nc(=O)[nH]c(=O)c-2nc2cc(Cl)ccc21` (configuration not stated), the activation is 438% (active).
For `COc1ccc(CN(C)C(=S)Nc2ccc(Cl)cc2Cl)cc1` the value was -4.4% (inactive).
As for `CN(C)c1ccc(C(CNC(=O)c2ccc(F)cc2)c2c[nH]c3ccccc23)cc1` (configuration not stated), the activation is -4.52% (inactive).
For `O=c1ccc(S(=O)(=O)N2CCCC2)cn1Cc1nc(-c2ccccc2)no1` the value was -5.43% (inactive).
As to `N#CC1(Nc2ccc3c4c(cccc24)CC3)CCCCC1`, the activation is 37.2% (active).
